Assay outcomes as filed in PubChem BioAssay.
In the library only some 4.5% were active in any assay of this set; here they are far more common.
aSyn UTR inh – MLPCN primary screen, SNCA 5' untranslated region; inhibition, % (tested at 7.5 µM); 300,000 tested, 0.82% active; alpha-synuclein 5'UTR reporter, inhibitor activity; in the data active means inhibition above about 60%;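 further: H4 neuroglioblastoma cells stably carrying SNCA 5'UTR luciferase fusion; 0% = DMSO wells and 100% = positive control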
Gli-Sufu block – blocks Gli-Sufu signaling in a luciferase reporter | 340,000 tested, 0.74% active | Sufu-KO-LIGHT fibroblasts, Gli luciferase reporter luminescence | inhibition, % at 5 µM;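 active means inhibition above about 55%, limit read from the data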;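 further: 0% = DMSO-treated cells and 100% = wells with medium but no cells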
697 NFkB inh – lowers PMA/ionomycin-induced NF-kB signal in 697 B cells. 330,000 tested, 0.33% active. AID 435022. inhibition, % at 4 µM. 697 B-cell NF-kB luciferase reporter, 16 h; in the data active means inhibition above about 35%
Jurkat NFkB inh – inhibitors of the PMA/ionomycin-induced NF-kB reporter in Jurkat cells; PMA/ionomycin-induced NF-kB luciferase reporter, luminescence; inhibition, % at 4 µM; AID 435003; 330,000 tested, 0.53% active; in the data active means inhibition above about 50%
Mdm2 MdmX PPI – human Mdm2/MdmX binding inhibition | O15151+Q00987 | SaOS-2 split-luciferase Mdm2/MdmX complementation, luminescence | inhibition, % at 8 µM | 330,000 tested, 3% active | AID 485346;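 active means inhibition of at least 50% at 8 µM in the primary screen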
Target sequence (O15151 whole entry, looked up): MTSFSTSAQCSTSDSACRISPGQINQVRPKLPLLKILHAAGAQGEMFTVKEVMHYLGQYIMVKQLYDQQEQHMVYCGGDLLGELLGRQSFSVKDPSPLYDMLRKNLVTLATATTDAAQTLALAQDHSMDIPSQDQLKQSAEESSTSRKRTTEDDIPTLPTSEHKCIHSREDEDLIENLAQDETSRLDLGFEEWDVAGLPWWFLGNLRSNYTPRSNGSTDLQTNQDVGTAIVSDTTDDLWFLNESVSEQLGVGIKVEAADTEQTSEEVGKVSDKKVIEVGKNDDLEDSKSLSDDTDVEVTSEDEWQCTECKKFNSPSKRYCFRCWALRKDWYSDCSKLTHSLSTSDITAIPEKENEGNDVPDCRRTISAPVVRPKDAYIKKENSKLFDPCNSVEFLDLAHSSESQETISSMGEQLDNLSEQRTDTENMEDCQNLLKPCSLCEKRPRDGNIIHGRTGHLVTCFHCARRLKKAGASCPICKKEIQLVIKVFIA
Target sequence (Q00987 whole entry, looked up): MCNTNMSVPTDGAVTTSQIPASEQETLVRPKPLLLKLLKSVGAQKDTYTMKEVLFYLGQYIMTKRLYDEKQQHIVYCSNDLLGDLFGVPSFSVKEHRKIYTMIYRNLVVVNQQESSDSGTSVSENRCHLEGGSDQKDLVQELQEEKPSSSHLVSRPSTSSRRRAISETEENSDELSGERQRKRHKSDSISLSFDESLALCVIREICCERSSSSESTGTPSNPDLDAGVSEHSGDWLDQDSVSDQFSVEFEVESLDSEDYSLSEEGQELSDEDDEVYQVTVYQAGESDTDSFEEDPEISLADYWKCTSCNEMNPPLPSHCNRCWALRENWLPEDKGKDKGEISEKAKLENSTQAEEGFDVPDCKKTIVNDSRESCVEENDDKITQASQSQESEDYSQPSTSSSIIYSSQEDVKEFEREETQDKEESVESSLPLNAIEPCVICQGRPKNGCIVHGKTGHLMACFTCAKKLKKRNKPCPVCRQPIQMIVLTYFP
CSC inhib – cancer stem cell inhibition; cancer stem cell-like cells viability, luminescence; inhibition, % at 7.5 µM; 300,000 tested, 1.1% active; AID 2717; in the data active means inhibition above about 75%; tested in HMLE shEcad cells
Starred values were filed as active, the others as inactive.

Screening N#Cc1ccc(-c2nc3ccc(Br)cc3c(=O)n2O)cc1 returned aSyn UTR inh 6, Gli-Sufu block 5, 697 NFkB inh 13, Jurkat NFkB inh -11, Mdm2 MdmX PPI 18 and CSC inhib 21.
For Nc1cc(S(=O)(=O)Nc2cc(Cl)ccc2Cl)ccc1N1CCCC1 the results were aSyn UTR inh 12, Gli-Sufu block 6, 697 NFkB inh 7, Jurkat NFkB inh 13, Mdm2 MdmX PPI 15 and CSC inhib 31.
For O=C(CCC1CCN(C(=O)c2ccccc2Cl)CC1)NCc1ccc(F)cc1 the results were aSyn UTR inh 6, Gli-Sufu block -10, 697 NFkB inh 26, Jurkat NFkB inh -2, Mdm2 MdmX PPI 37 and CSC inhib -3.
`COc1ccc(C2CCCN2CC(O)COc2ccccc2C(C)C)cc1` (stereo not drawn) gave aSyn UTR inh 16, Gli-Sufu block 17, 697 NFkB inh 1, Jurkat NFkB inh 3, Mdm2 MdmX PPI 37 and CSC inhib 32.
Cc1ccc(NC(=O)c2cc(C)nc3ccccc23)cc1 was read as aSyn UTR inh -8, Gli-Sufu block 30, 697 NFkB inh 7, Jurkat NFkB inh 12, Mdm2 MdmX PPI 10 and CSC inhib 0.
`COc1ccc(C(=O)/C=C/C(=O)N(CC(=O)NC2CCCCC2)Cc2ccccc2)c(O)c1` gave aSyn UTR inh 67* and Gli-Sufu block 33.
O=C(Nc1nc(-c2cccs2)cs1)c1ccc([N+](=O)[O-])o1 was read as Gli-Sufu block 16, 697 NFkB inh -37, Jurkat NFkB inh 7, Mdm2 MdmX PPI 35 and CSC inhib 90*.
Screening CCCCCC#CCC#CCC#CCC#CCCCC(=O)O returned aSyn UTR inh 5, 697 NFkB inh -14, Jurkat NFkB inh 12 and Mdm2 MdmX PPI 12.
Screening Cc1c(O)c(=O)ccn1Cc1ccccc1 returned aSyn UTR inh 68*, Gli-Sufu block 19, 697 NFkB inh 14, Jurkat NFkB inh 4, Mdm2 MdmX PPI 44 and CSC inhib -2.
CC(C)(C)c1nn(-c2ccccc2)c2[nH]c(=O)c(C=O)cc12 was read as aSyn UTR inh 16, Gli-Sufu block -17, 697 NFkB inh -57, Jurkat NFkB inh -6, Mdm2 MdmX PPI 38 and CSC inhib 88*.
For O=C(NCc1ccco1)c1cc(-c2ccc3c(c2)OCO3)on1 the results were aSyn UTR inh -97, Gli-Sufu block -54, 697 NFkB inh -61, Jurkat NFkB inh -96, Mdm2 MdmX PPI -49 and CSC inhib 82*.
Cc1cc(C(=O)NC2CCCc3c2cnn3-c2ccc(C(C)(C)C)cc2)nn1C (stereo not drawn) was read as aSyn UTR inh 8, Gli-Sufu block 58*, 697 NFkB inh 19, Jurkat NFkB inh 39, Mdm2 MdmX PPI 48 and CSC inhib 36.
COc1ccc(NC(=O)c2cc(-c3ccccc3OC)on2)cc1 was read as aSyn UTR inh 20, Gli-Sufu block -35 and CSC inhib 80*.
CCN(CC(=O)Nc1ccc(NC(C)=O)cc1)C(=O)c1ccccc1CCc1ccccc1 was read as aSyn UTR inh -9, Gli-Sufu block -2, 697 NFkB inh 2, Jurkat NFkB inh -5, Mdm2 MdmX PPI 7 and CSC inhib inconclusive.
Cc1ccc(-c2nnn(CC(=O)Nc3ccccc3-c3ccccc3)n2)c(-n2cnnn2)c1 was read as aSyn UTR inh 21 and Gli-Sufu block -8.
Screening CCOC(=O)c1c(NC(C)=O)sc2c1CCC(C=O)=C2Sc1ccccc1 returned aSyn UTR inh 7, Gli-Sufu block 1, 697 NFkB inh -31, Jurkat NFkB inh -16, Mdm2 MdmX PPI 24 and CSC inhib 89*.
Screening Cc1ccc(NC(=O)CCC(=O)NNC(=S)Nc2ccccc2)c(C)c1 returned aSyn UTR inh 10, Gli-Sufu block 2, 697 NFkB inh -41, Jurkat NFkB inh -1, Mdm2 MdmX PPI -24 and CSC inhib -12.
`Cc1ccc(C(=O)N/N=C/c2cn(Cc3ccccc3)c3ccccc23)cn1` gave aSyn UTR inh 64*, Gli-Sufu block -14, 697 NFkB inh -32, Jurkat NFkB inh 3, Mdm2 MdmX PPI 21 and CSC inhib 5.
For CCOC(=O)Nc1ccc2nc(Sc3ccc(Cl)cc3)sc2c1 the results were aSyn UTR inh -41, Gli-Sufu block 38, 697 NFkB inh -42, Jurkat NFkB inh 33, Mdm2 MdmX PPI 47 and CSC inhib 85*.
Screening COc1ccc(C(=O)NC(C)c2cccnc2)cc1S(=O)(=O)N(C)Cc1ccccc1 (stereo not drawn) returned Gli-Sufu block 2, 697 NFkB inh 12, Jurkat NFkB inh 8, Mdm2 MdmX PPI 11 and CSC inhib 0.
O=S(=O)(c1cnc(Cl)c(Cl)c1)N1CCc2ccccc21 was read as aSyn UTR inh -30, Gli-Sufu block 6, 697 NFkB inh 25, Jurkat NFkB inh -6, Mdm2 MdmX PPI 9 and CSC inhib 14.
Screening Cc1ccc(NC(=O)CSc2nc3nn(-c4ccccc4)c(=O)c-3c3n2CCCCC3)cc1F returned Gli-Sufu block 13, 697 NFkB inh -7, Jurkat NFkB inh -1, Mdm2 MdmX PPI 43 and CSC inhib -5.
O=C(NNC1=C(C(=O)C(F)(F)F)CCC1)c1ccc(Br)cc1 was read as aSyn UTR inh -12, Gli-Sufu block -30, 697 NFkB inh -24, Jurkat NFkB inh -12, Mdm2 MdmX PPI 40 and CSC inhib 107*.
CCCCCCCCOC(=O)C1=C(C)Nc2nnnn2C1c1cccs1 (stereo not drawn) was read as aSyn UTR inh 11, Gli-Sufu block 13, 697 NFkB inh -30, Jurkat NFkB inh 0, Mdm2 MdmX PPI 41 and CSC inhib 102*.
C[C@H](CO)N1C[C@H](C)[C@@H](CN(C)S(=O)(=O)c2ccccc2)Oc2ccc(NC(=O)Nc3ccc(C(F)(F)F)cc3)cc2C1=O was read as Gli-Sufu block -1, 697 NFkB inh -5, Jurkat NFkB inh 8, Mdm2 MdmX PPI 45 and CSC inhib 102*.
Screening COCCOC(=O)c1[nH]c2c(c1C)C(=O)CC(c1cccs1)C2 (stereo not drawn) returned aSyn UTR inh 64* and Gli-Sufu block 5.
Screening CC(C)(C)c1ccc(OCc2ccc(C(=O)N/N=C/c3ccc(O)c(O)c3)cc2)cc1 returned aSyn UTR inh 13, Gli-Sufu block 1, 697 NFkB inh -151, Jurkat NFkB inh -4, Mdm2 MdmX PPI 16 and CSC inhib 89*.
Screening O=C(O)Cn1c(=O)c2c3c(sc2n(Cc2ccc(Cl)cc2Cl)c1=O)CCCC3 returned aSyn UTR inh -7, Gli-Sufu block 1 and CSC inhib 2.
`Cc1cc(C)c2nc3sc(C(=O)N4CCOCC4)c(N)c3cc2c1` gave aSyn UTR inh 88*, Gli-Sufu block 47, 697 NFkB inh -9, Jurkat NFkB inh -3 and Mdm2 MdmX PPI 28.
COc1ccc(N(C(=O)CCl)C(C(=O)NCCc2ccccc2)c2cccs2)cc1 (stereo not drawn) was read as aSyn UTR inh -16, Gli-Sufu block 95* and CSC inhib 111*.
For CCCC(c1nnnn1CS(=O)(=O)c1ccc(C)cc1)N1CCN(CC)CC1 (stereo not drawn) the results were aSyn UTR inh -8, Gli-Sufu block 6, 697 NFkB inh -23, Jurkat NFkB inh -23, Mdm2 MdmX PPI -2 and CSC inhib 2.
